# Data: the supplement of paper PMC12494721
# Where a name gives a salt, the structure may show the parent alone.
# Legend:
# Settings in all cases: incubation time: 27 h, anaerobic, 37 °C;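 for the amine columns active = adjusted P below 0.05 in both replicates with a change the same way and a mean fold change under 0.8 or over 1.25; inactive = the rest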
# [1] = system: Clostridium sporogenes DSM 1664; assay: growth (OD595) fold change vs plate DMSO controls (fold change (ratio)); higher = more growth
# How it was run: (§1)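 Anaerobic 27 h, 37 °C mGAM 96-well cultures were shaken, then read for absorbance at 595 nm. Values were blank-subtracted and corrected for compound background using 20 µM compound solutions in water. A calibration factor of 5 converted them to OD. Growth is the fold change versus the median of plate DMSO controls. Fold changes above 1.5 were set to NA, and values are the mean of 2 biological replicates.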
# Escherichia coli IAI1 [2] = assay: as above
# How it was run: as §1
# [3] = system: Klebsiella aerogenes DSM 30053; assay: as above
# How it was run: as §1
# [4] = system: Ruminococcus gnavus DSM 108212; assay: as above
# How it was run: as §1
# [5] = system: Klebsiella aerogenes DSM 30053; assay: fold change of Histamine concentration vs plate DMSO controls (fold change (ratio)); higher = more amine produced, active = hit call of the paper (significant change in both replicates, either direction)
# How it was run: (§2)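 In 80 µL wells, cultures of four gut bacterial strains in mGAM started at OD 0.1 before a 1:1 dilution and grew anaerobically at 37 °C for 27 h. Compounds were added to 20 µM final, except sweeteners at 50 µM final. After extraction of whole cultures with cold acetonitrile/methanol plus 0.1% formic acid and centrifugation, amines were measured by LC–triple-quadrupole MS in dynamic MRM mode against external calibration curves, with within-batch drift correction. Values give fold change over DMSO controls on the same plate, averaged across 2 biological replicates.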
# [6] = system: Clostridium sporogenes DSM 1664; assay: fold change of Tryptamine concentration vs plate DMSO controls (fold change (ratio)); higher = more amine produced, active = hit call of the paper (significant change in both replicates, either direction)
# How it was run: as §2
# [7] = system: Ruminococcus gnavus DSM 108212; assay: as above
# How it was run: as §2
# Escherichia coli IAI1 [8] = assay: fold change of Putrescine concentration vs plate DMSO controls (fold change (ratio)); higher = more amine produced, active = hit call of the paper (significant change in both replicates, either direction)
# How it was run: as §2
# [9] = system: Klebsiella aerogenes DSM 30053; assay: as above
# How it was run: as §2
# Escherichia coli IAI1 [10] = assay: fold change of Cadaverine concentration vs plate DMSO controls (fold change (ratio)); higher = more amine produced, active = hit call of the paper (significant change in both replicates, either direction)
# How it was run: as §2
# [11] = system: Klebsiella aerogenes DSM 30053; assay: as above
# How it was run: as §2
# [12] = system: Ruminococcus gnavus DSM 108212; assay: fold change of 2-Phenylethylamine concentration vs plate DMSO controls (fold change (ratio)); higher = more amine produced, active = hit call of the paper (significant change in both replicates, either direction)
# How it was run: as §2
Structure (SMILES),growth [1],growth (Escherichia coli IAI1 [2]),growth [3],growth [4],fold change of Histamine concentration [5],fold change of Tryptamine concentration [6],fold change of Tryptamine concentration [7],fold change of Putrescine concentration (Escherichia coli IAI1 [8]),fold change of Putrescine concentration [9],fold change of Cadaverine concentration (Escherichia coli IAI1 [10]),fold change of Cadaverine concentration [11],fold change of 2-Phenylethylamine concentration [12]
CC(=O)OCC(=O)[C@@]12OC3(CCCC3)O[C@@H]1C[C@H]1[C@@H]3CCC4=CC(=O)C=C[C@]4(C)[C@@]3(F)[C@@H](O)C[C@@]12C [Amcinonide] (20 µM),1.12,1.02,1.02,1.19,1.04 (inactive),0.964 (inactive),1.05 (inactive),1.02 (inactive),0.999 (inactive),1.04 (inactive),0.997 (inactive),1.07 (inactive)
CCCCCCCN(CC)CCCC(O)c1ccc(NS(C)(=O)=O)cc1 (stereo not drawn) [Ibutilide fumarate] (20 µM),1.13,1.12,1.09,1.08,0.925 (inactive),0.904 (inactive),0.952 (inactive),1.03 (inactive),0.989 (inactive),1.02 (inactive),1.01 (inactive),0.903 (inactive)
CC(=O)N1CCN(c2ccc(OCC3COC(Cn4ccnc4)(c4ccc(Cl)cc4Cl)O3)cc2)CC1 (stereo not drawn) [Ketoconazole] (20 µM),1.17,0.988,1,0.945,0.927 (inactive),1.03 (inactive),0.984 (inactive),1.04 (inactive),0.979 (inactive),1.02 (inactive),0.994 (inactive),0.937 (inactive)
CC(/C=C1\SC(=S)N(CC(=O)O)C1=O)=C\c1ccccc1 [Epalrestat] (20 µM),1.15,0.964,1.05,0.896,1.05 (inactive),1.01 (inactive),1.16 (inactive),1.14 (inactive),0.992 (inactive),0.932 (inactive),1.12 (inactive),1.44 (inactive)
OC[C@H]1O[C@H](O[C@H]2O[C@H](CO)[C@@H](O)[C@H](O)[C@H]2O)[C@H](O)[C@@H](O)[C@@H]1O [Trehalose] (50 µM),0.902,1.07,1.03,1.06,0.94 (inactive),1.16 (inactive),1.09 (inactive),1 (inactive),0.901 (inactive),0.831 (inactive),1.06 (inactive),1.15 (inactive)
CCOC(=O)O[C@]1(C(=O)OCCl)CC[C@H]2[C@@H]3CCC4=CC(=O)C=C[C@]4(C)[C@H]3[C@@H](O)C[C@@]21C [Loteprednol etabonate] (20 µM),1.29,1.26,1.08,1.08,0.899 (inactive),1.03 (inactive),1.01 (inactive),1.25 (inactive),1 (inactive),0.955 (inactive),1.01 (inactive),1.02 (inactive)
O=C(c1cc(O)c(O)c(O)c1)c1ccc(O)c(O)c1O [Exifone] (20 µM),1.09,1,0.934,0.904,1.06 (inactive),1.09 (inactive),1.03 (inactive),1.01 (inactive),0.998 (inactive),0.991 (inactive),1 (inactive),1.07 (inactive)
NC[C@@H]1O[C@H](O[C@H]2[C@@H](O)[C@H](O[C@@H]3[C@@H](O)[C@H](N)C[C@H](N)[C@H]3O[C@H]3O[C@H](CO)[C@@H](O)[C@H](O)[C@H]3N)O[C@@H]2CO)[C@H](N)[C@@H](O)[C@@H]1O [Paromomycin sulfate] (20 µM),1.06,0.996,0.975,0.984,0.994 (inactive),1.03 (inactive),0.999 (inactive),1.01 (inactive),1 (inactive),0.972 (inactive),0.981 (inactive),0.987 (inactive)
CC(C)(C)NCC(O)c1ccc(O)c(CO)c1 (stereo not drawn) [Salbutamol] (20 µM),1.05,0.99,1.03,0.843,1.08 (inactive),0.999 (inactive),1.03 (inactive),1.04 (inactive),1.02 (inactive),1 (inactive),0.998 (inactive),1.03 (inactive)
CC(=O)[C@H]1CC[C@H]2[C@@H]3CC=C4C[C@@H](O)CC[C@]4(C)[C@H]3CC[C@]12C [Pregnenolone] (20 µM),1.1,1.07,1,0.993,1.06 (inactive),1.04 (inactive),0.998 (inactive),1.03 (inactive),1.02 (inactive),0.968 (inactive),0.994 (inactive),1 (inactive)
CN1CCN(CCCN2c3ccccc3Sc3ccc(Cl)cc32)CC1 [Prochlorperazine dimaleate] (20 µM),1.06,1.11,1.14,0.858,0.917 (inactive),1.04 (inactive),0.87 (inactive),0.974 (inactive),0.979 (inactive),0.971 (inactive),1.02 (inactive),0.97 (inactive)
N[C@@H]1CCCCN(c2c(F)cc3c(=O)c(C(=O)O)cn(C4CC4)c3c2Cl)C1 [Besifloxacin hydrochloride] (20 µM),0.0111,0.0312,0.191,0.266,0.189 (active),0.0464 (active),0.149 (active),0.814 (inactive),1.08 (inactive),0.267 (active),0.988 (inactive),0.166 (active)
C#C[C@]1(O)CC[C@H]2[C@@H]3[C@H](C)CC4=C(CCC(=O)C4)[C@H]3CC[C@@]21C [Tibolone] (20 µM),1.01,0.989,1.04,0.931,1.03 (inactive),1.05 (inactive),1.04 (inactive),1.03 (inactive),1.02 (inactive),0.994 (inactive),1.01 (inactive),1.02 (inactive)
CC(C)NCC(O)c1cc(O)cc(O)c1 (stereo not drawn) [Metaproterenol sulfate] (20 µM),0.982,1.03,1.02,1.17,0.981 (inactive),1.03 (inactive),0.957 (inactive),1.03 (inactive),0.979 (inactive),0.974 (inactive),0.992 (inactive),0.938 (inactive)
CC(C(=O)O)c1cccc(C(=O)c2ccccc2)c1 (stereo not drawn) [Ketoprofen] (20 µM),0.99,1.04,0.993,0.957,1.03 (inactive),0.984 (inactive),1.06 (inactive),1.1 (inactive),1.01 (inactive),1.02 (inactive),0.995 (inactive),1.12 (inactive)
CC[C@@H]([C@H](C)O)n1ncn(-c2ccc(N3CCN(c4ccc(OC[C@@H]5CO[C@@](Cn6cncn6)(c6ccc(F)cc6F)C5)cc4)CC3)cc2)c1=O [Posaconazole hydrate] (20 µM),0.942,1.02,1.02,1.03,1.11 (inactive),0.993 (inactive),1 (inactive),1.04 (inactive),1.03 (inactive),1.02 (inactive),0.992 (inactive),1.02 (inactive)
O=C(Oc1cccc2cccnc12)c1ccccc1 [Benzoxiquine] (20 µM),1.09,0.939,1.04,1.13,0.957 (inactive),1.03 (inactive),1.03 (inactive),0.984 (inactive),1.02 (inactive),0.995 (inactive),1.01 (inactive),1.07 (inactive)
COc1ccc2cc1Oc1ccc(cc1)C[C@H]1c3c(cc4c(c3Oc3cc5c(cc3OC)CCN(C)[C@@H]5C2)OCO4)CCN1C [Cepharanthine] (20 µM),0.965,0.982,1.02,0.925,1.04 (inactive),0.993 (inactive),0.945 (inactive),0.952 (inactive),1.01 (inactive),1.03 (inactive),1 (inactive),0.981 (inactive)
O=c1[nH]c(=O)n([C@H]2C[C@H](O)[C@@H](CO)O2)cc1C(F)(F)F [Trifluridine] (20 µM),1.14,1.04,0.99,0.913,1.09 (inactive),1.02 (inactive),1.07 (inactive),0.948 (inactive),0.972 (inactive),1.04 (inactive),0.975 (inactive),1.11 (inactive)
CO/N=C(\C(=O)N[C@@H]1C(=O)N2C(C(=O)O)=C(COC(N)=O)CS[C@H]12)c1ccco1 [Cefuroxime sodium salt] (20 µM),0,0.0568,0.796,0.229,1.1 (inactive),0.031 (active),0.0602 (active),0.84 (inactive),1.03 (inactive),1.98 (active),1.07 (inactive),0.0618 (active)
CN(C)CCOC(c1ccc(Cl)cc1)c1ccccn1 (stereo not drawn) [Carbinoxamine maleate salt] (20 µM),1.2,1.01,0.985,0.88,1.04 (inactive),0.981 (inactive),1.05 (inactive),0.966 (inactive),1.02 (inactive),0.974 (inactive),1 (inactive),1.1 (inactive)
CCN(CC)C(=O)C1(c2ccccc2)CC1CN (stereo not drawn) [Milnacipran hydrochloride] (20 µM),1,1.02,1.03,1.16,0.968 (inactive),1.11 (inactive),1.09 (inactive),0.94 (inactive),0.958 (inactive),0.895 (inactive),1.04 (inactive),1.12 (inactive)
CC[C@H]1OC(=O)[C@H](C)[C@@H](O[C@H]2C[C@@](C)(OC)[C@@H](O)[C@H](C)O2)[C@H](C)[C@@H](O[C@@H]2O[C@H](C)C[C@H](N(C)C)[C@H]2O)[C@](C)(O)C[C@@H](C)[C@@H]2N[C@@H](COCCOC)O[C@H]([C@H]2C)[C@]1(C)O [Dirithromycin] (20 µM),0.228,0.961,0.964,0.419,0.987 (inactive),0.0683 (active),0.134 (active),0.956 (inactive),0.991 (inactive),0.998 (inactive),1.01 (inactive),0.146 (active)
Nc1cc(C(Cl)=C(Cl)Cl)c(S(N)(=O)=O)cc1S(N)(=O)=O [Clorsulon] (20 µM),1.04,0.963,0.957,0.922,1.15 (inactive),0.998 (inactive),1.02 (inactive),1.02 (inactive),1.03 (inactive),0.981 (inactive),0.978 (inactive),1.01 (inactive)
